Results reported in PubChem BioAssay (Tox21).
Unmarked numbers belong to inactive results. Results filed as inconclusive are left out. Calls of active or inactive are those of the source. Unless noted, calls follow the shape of the full dose curve.

System: not listed separately
Experiment: qHTS assay to identify small molecule agonists of the sonic hedgehog signaling (Shh) pathway (AID 1259368);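 also: NIH/3T3-derived 3T3Gli1-Luc cells carrying a stable Gli1-driven firefly luciferase reporter; nearly all actives have a fitted effect of over 15% in size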
Settings: NIH/3T3 Gli1-Luc reporter, luciferase, 24 h; series mostly up to 92.4 µM; activity change: at the top concentration
In short: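 3T3Gli1-Luc (NIH/3T3 clone, stable Gli1-Luc); 4 hr pre-incubation, then cpd in DMSO 24 hr, 37 C/5% CO2; luciferase reagent 30 min RT; luminescence.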
% is scaled to controls: 0 for no effect and ±100 for the full control effect.

SMILES	activity change
CC(C)(C)NCC(O)COc1ccc(NC(=O)NC2CCCCC2)cc1 (configuration not stated)	0.124% [at 42.5 µM, hits give high values]
O=C(O)c1ccc2cc(O)ccc2c1	0.159%
CC(C(=O)O)c1ccc2c(c1)Cc1cccnc1O2 (configuration not stated)	-0.289% [at 42.5 µM, hits give high values]
CC(O)CN (configuration not stated)	-0.315%
CCCCCC1CCC(=O)O1 (configuration not stated)	-4.16%
OCCc1ccncc1	-2.45%
CCCCOC(=O)C(C)Oc1ccc(Oc2ccc(C(F)(F)F)cn2)cc1 (configuration not stated)	-0.956%
O=Cc1ccc(Cl)c([N+](=O)[O-])c1	-12.8%
CCC(CC)C(=O)O	-0.411%
Nc1ccc(F)cc1F	-0.191%
CCOC(OCC)OCC	-0.111%
CCCC1CCCC(=O)O1 (configuration not stated)	1.08%
C=C[Si]1(C)O[Si](C)(C=C)O[Si](C)(C=C)O[Si](C)(C=C)O1 (configuration not stated)	-0.734%
CCOC(C)OCC	0.743%
C=CCCC	0.119%
O=C(c1ccco1)N1CCNCC1	0.0673% [at 42.5 µM, hits give high values]
COC(=O)c1cc(Cl)ccc1[N+](=O)[O-]	1.45%
CC1(C)CC(=O)CC(C)(C)N1	0.318%
CCC(=O)O[C@@H]1C[C@H]2CC[C@]1(C)C2(C)C	-0.0589%
S=c1[nH][nH]c(=S)s1	0.476%

SMILES	activity change
CCCCCCCCCCCC(=O)OCC	0.0191%
CCCCCCCCCCCCCCCCCCCl	0.949% [at 8.39 µM, hits give high values]
CCCC(=O)OCc1ccccc1	-0.0939%
O=C(O)c1ccccc1-n1cc(C(=O)O)c(=O)c2cc(Nc3c(F)cc(F)cc3Cl)c(Cl)cc21	0.104%
CCCCCCCCS	-0.473%
CCCOC(C)=O	-0.34%
C[C@@H](O)[C@H]1C(=O)N2C(C(=O)O)=C(S[C@@H]3CN[C@H](CNS(N)(=O)=O)C3)[C@H](C)[C@H]12	0.687% [at 42.5 µM, hits give high values]
FC(F)(Cl)C(F)(Cl)Cl	-0.375%
Cc1ccc2c(Cl)cc(Cl)c(O)c2n1	0.35% [at 42.5 µM, hits give high values]
CC(C)(O)C(=O)O	-0.229%
N#C[C@@H]1CC(F)(F)CN1C(=O)CNC1CC2CCC(C1)N2c1ncccn1 (some centres not stated)	-4.2%
O=C1C=CCCC1	0.0853%
NC(=O)c1ccccc1	1.85%
CC(=O)CC/C=C(\C)CC/C=C(\C)CC/C=C(\C)CCC=C(C)C	0.134% [at 42.5 µM, hits give high values]
C/C(=C(\CCO)SS/C(CCO)=C(\C)N(C=O)Cc1cnc(C)nc1N)N(C=O)Cc1cnc(C)nc1N	0.0314% [at 42.5 µM, hits give high values]
CCCCCCCCCCCCCCCCC(=O)O	-2.06% [at 42.5 µM, hits give high values]
Cc1c(-c2cccnc2)c2ccccc2n1CCCCC(=O)O	2.96%
Clc1nc2ccccc2nc1Cl	-1.56%
CC(C)=CCC[C@H](C)CCO	-1.09%

System: not listed separately
Experiment: qHTS assay to identify small molecule antagonists of the sonic hedgehog signaling (Shh) pathway (AID 1259369); also: nearly all actives have a fitted effect of over 45% in size; also: potency is read from the fitted curve at half-maximal effect
Settings: NIH/3T3 Gli1-Luc reporter, Shh antagonist, luminescence 24 h; series mostly up to 92.4 µM; activity change, negative = inhibition: at the top concentration
In short: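 3T3Gli1-Luc, conditioned-medium-stimulated, 24hr cpd, 37C/5% CO2; Gli1-driven firefly Luc luminescence after 30min RT with luciferase reagent. Cells plated 4hr before cpd.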

SMILES	activity change, negative = inhibition	Potency
CC(C)(C)NCC(O)COc1ccc(NC(=O)NC2CCCCC2)cc1 (configuration not stated)	-16.7% [at 42.5 µM]	
O=C(O)c1ccc2cc(O)ccc2c1	19.5%	
CC(C(=O)O)c1ccc2c(c1)Cc1cccnc1O2 (configuration not stated)	28.7% [at 42.5 µM]	
CC(O)CN (configuration not stated)	-4.72%	
CCCCCC1CCC(=O)O1 (configuration not stated)	6.95%	
OCCc1ccncc1	12.8%	
CCCCOC(=O)C(C)Oc1ccc(Oc2ccc(C(F)(F)F)cn2)cc1 (configuration not stated)	0%	
O=Cc1ccc(Cl)c([N+](=O)[O-])c1	4.07%	
CCC(CC)C(=O)O	28.1%	
Nc1ccc(F)cc1F	-12.1%	
CCOC(OCC)OCC	0%	
CCCC1CCCC(=O)O1 (configuration not stated)	1.5%	
C=C[Si]1(C)O[Si](C)(C=C)O[Si](C)(C=C)O[Si](C)(C=C)O1 (configuration not stated)		30.6 µM (active)
CCOC(C)OCC	41.9%	
C=CCCC	13.6%	
O=C(c1ccco1)N1CCNCC1	20.3% [at 42.5 µM]	
COC(=O)c1cc(Cl)ccc1[N+](=O)[O-]	-8.74%	
CC1(C)CC(=O)CC(C)(C)N1	0%	
CCC(=O)O[C@@H]1C[C@H]2CC[C@]1(C)C2(C)C	14.4%	
S=c1[nH][nH]c(=S)s1	9.35%	

SMILES	activity change, negative = inhibition	Potency
CCCCCCCCCCCC(=O)OCC	0%	
CCCCCCCCCCCCCCCCCCCl	-7.01% [at 8.39 µM]	
CCCC(=O)OCc1ccccc1	0%	
O=C(O)c1ccccc1-n1cc(C(=O)O)c(=O)c2cc(Nc3c(F)cc(F)cc3Cl)c(Cl)cc21	1.37%	
CCCCCCCCS	21%	
CCCOC(C)=O	58.8%	
C[C@@H](O)[C@H]1C(=O)N2C(C(=O)O)=C(S[C@@H]3CN[C@H](CNS(N)(=O)=O)C3)[C@H](C)[C@H]12	3.96% [at 42.5 µM]	
FC(F)(Cl)C(F)(Cl)Cl	30.7%	
Cc1ccc2c(Cl)cc(Cl)c(O)c2n1	3.11% [at 42.5 µM]	
CC(C)(O)C(=O)O	0.19%	
N#C[C@@H]1CC(F)(F)CN1C(=O)CNC1CC2CCC(C1)N2c1ncccn1 (some centres not stated)	0%	
O=C1C=CCCC1	11.9%	
NC(=O)c1ccccc1	21.9%	
CC(=O)CC/C=C(\C)CC/C=C(\C)CC/C=C(\C)CCC=C(C)C	-8.15% [at 42.5 µM]	
C/C(=C(\CCO)SS/C(CCO)=C(\C)N(C=O)Cc1cnc(C)nc1N)N(C=O)Cc1cnc(C)nc1N	16.2% [at 42.5 µM]	
CCCCCCCCCCCCCCCCC(=O)O	-30.3% [at 42.5 µM]	
Cc1c(-c2cccnc2)c2ccccc2n1CCCCC(=O)O	0%	
Clc1nc2ccccc2nc1Cl	-22.4%	
CC(C)=CCC[C@H](C)CCO	-6.42%	

Biological target: Estrogen receptor beta (Homo sapiens) (UniProt Q92731)
Sequence (Q92731 whole entry, looked up): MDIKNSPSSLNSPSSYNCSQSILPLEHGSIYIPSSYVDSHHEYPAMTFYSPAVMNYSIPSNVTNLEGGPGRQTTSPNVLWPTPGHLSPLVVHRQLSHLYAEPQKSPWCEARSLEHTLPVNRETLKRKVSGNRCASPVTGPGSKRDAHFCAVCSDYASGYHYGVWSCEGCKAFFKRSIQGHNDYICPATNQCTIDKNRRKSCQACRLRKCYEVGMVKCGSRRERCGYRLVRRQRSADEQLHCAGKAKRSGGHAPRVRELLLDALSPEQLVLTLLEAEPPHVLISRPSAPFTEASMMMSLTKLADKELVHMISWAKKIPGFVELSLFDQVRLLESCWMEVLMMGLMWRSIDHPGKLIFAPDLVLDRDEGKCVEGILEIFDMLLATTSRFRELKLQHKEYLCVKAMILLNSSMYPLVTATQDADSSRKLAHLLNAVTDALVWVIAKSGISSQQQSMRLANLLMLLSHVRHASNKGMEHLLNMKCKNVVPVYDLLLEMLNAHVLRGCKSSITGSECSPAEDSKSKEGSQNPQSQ
Experiment: qHTS assay to identify small molecule agonists of the estrogen receptor beta (ER-beta) signaling pathway (AID 1259377; active = well fitted activation curve with a large enough effect in the signal ratio in the repeat runs, not every such curve was filed as active; the % refers to the signal ratio)
Settings: ER-beta-UAS-bla HEK293T, beta-lactamase FRET ratio, 16 h; series mostly up to 92.4 µM; activation: at the top concentration
In short: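 ER-beta-UAS-bla HEK293T cells in medium with 2% charcoal-stripped FBS were exposed to compounds for 16 h at 37C. Beta-lactamase reporter activity was read as fluorescence after 2 h with LiveBLAzer B/G FRET substrate at room temperature.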

SMILES	activation
CC(C)(C)NCC(O)COc1ccc(NC(=O)NC2CCCCC2)cc1 (configuration not stated)	3.81% [at 42.5 µM]
O=C(O)c1ccc2cc(O)ccc2c1	0.0511%
CC(C(=O)O)c1ccc2c(c1)Cc1cccnc1O2 (configuration not stated)	-3.13% [at 42.5 µM]
CC(O)CN (configuration not stated)	10.5%
CCCCCC1CCC(=O)O1 (configuration not stated)	0.818%
OCCc1ccncc1	-1.11%
CCCCOC(=O)C(C)Oc1ccc(Oc2ccc(C(F)(F)F)cn2)cc1 (configuration not stated)	-0.328%
O=Cc1ccc(Cl)c([N+](=O)[O-])c1	-0.464%
CCC(CC)C(=O)O	2.99%
Nc1ccc(F)cc1F	-1.63%
CCOC(OCC)OCC	-0.0663%
CCCC1CCCC(=O)O1 (configuration not stated)	0.168%
C=C[Si]1(C)O[Si](C)(C=C)O[Si](C)(C=C)O[Si](C)(C=C)O1 (configuration not stated)	-0.0295%
CCOC(C)OCC	-0.288%
C=CCCC	-3.59%
O=C(c1ccco1)N1CCNCC1	-0.783% [at 42.5 µM]
COC(=O)c1cc(Cl)ccc1[N+](=O)[O-]	-0.0663%
CC1(C)CC(=O)CC(C)(C)N1	1.95%
CCC(=O)O[C@@H]1C[C@H]2CC[C@]1(C)C2(C)C	9.9%
S=c1[nH][nH]c(=S)s1	0.649%

SMILES	activation
CCCCCCCCCCCC(=O)OCC	-0.237%
CCCCCCCCCCCCCCCCCCCl	-3.3% [at 8.39 µM]
CCCC(=O)OCc1ccccc1	10.2%
O=C(O)c1ccccc1-n1cc(C(=O)O)c(=O)c2cc(Nc3c(F)cc(F)cc3Cl)c(Cl)cc21	3.41%
CCCCCCCCS	9.21%
CCCOC(C)=O	9.29%
C[C@@H](O)[C@H]1C(=O)N2C(C(=O)O)=C(S[C@@H]3CN[C@H](CNS(N)(=O)=O)C3)[C@H](C)[C@H]12	0.351% [at 42.5 µM]
FC(F)(Cl)C(F)(Cl)Cl	-0.73%
Cc1ccc2c(Cl)cc(Cl)c(O)c2n1	2.32% [at 42.5 µM]
CC(C)(O)C(=O)O	2.26%
N#C[C@@H]1CC(F)(F)CN1C(=O)CNC1CC2CCC(C1)N2c1ncccn1 (some centres not stated)	7.57%
O=C1C=CCCC1	-3.95%
NC(=O)c1ccccc1	0.0236%
CC(=O)CC/C=C(\C)CC/C=C(\C)CC/C=C(\C)CCC=C(C)C	-0.0358% [at 42.5 µM]
C/C(=C(\CCO)SS/C(CCO)=C(\C)N(C=O)Cc1cnc(C)nc1N)N(C=O)Cc1cnc(C)nc1N	8.49% [at 42.5 µM]
CCCCCCCCCCCCCCCCC(=O)O	1.62% [at 42.5 µM]
Cc1c(-c2cccnc2)c2ccccc2n1CCCCC(=O)O	2.03%
Clc1nc2ccccc2nc1Cl	4.76%
CC(C)=CCC[C@H](C)CCO	-0.894%
